Screens as filed in PubChem.
tim23-1 inh – tim23-1 yeast growth inhibition; S. cerevisiae tim23-1 growth, BacTiter-Glo luminescence, 24 h; inhibition, % at 20 µM; actives 1.3% (n = 330,000);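 active = growth inhibition of the mutant yeast at or above 50%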;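 also: temperature-sensitive mutant grown at 25 °C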
TIM10 inh – TIM10 yeast growth inhibition. S. cerevisiae TIM10 strain growth, BacTiter-Glo luminescence, 24 h. inhibition, % at 10 µM. actives 1.4% (n = 330,000);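 active = inhibition of 40% or more at the single tested concentration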;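 also: wild-type TIM10 isogenic control strain grown at permissive 25 °C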
tim10-1 inh – tim10-1 yeast growth inhibition | S. cerevisiae tim10-1 ts strain growth, BacTiter-Glo, 24 h | inhibition, % at 20 µM | actives 2.2% (n = 330,000) | AID 463190;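 active = inhibition of at least 40%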;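 also: mutant grown at 25 °C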
SUMO Mot1 rescue – SUMOylation pathway inhibition by Mot1-301 growth rescue; S. cerevisiae Mot1-301 growth rescue, ATP luminescence, 38.5C; percent above DMSO median, 100 means doubled; growth rescue, % at 18.8 µM; actives 1% (n = 320,000);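 active = every valid replicate shows activation above 250% relative to neutral control wells; inactive = the rest, any valid replicate at or below 250%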
PfHsp90 yeast 2 – growth inhibition of yeast expressing Plasmodium Hsp90. actives 0.32% (n = 310,000). AID 504621. inhibition, % at 9.4 µM. S. cerevisiae expressing PfHsp90, BacTiter-Glo ATP, 48 h; yeast lacking PDR1 and PDR3 efflux regulators;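 active = every replicate shows inhibition above about 80%, whatever the replicate mean, limit read from the data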
tim10-1 confirm – confirmation of tim10-1 mutant yeast growth inhibitors; shares compounds with tim10-1 inh; S. cerevisiae tim10-1 ts strain growth, BacTiter-Glo, 24 h; inhibition, % at 20 µM; actives 56% (n = 7,400); AID 463213;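 active = inhibition of yeast growth at or above a set limit in either of two repeat tests at 20 µM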;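 also: tim10-1 mutant grown at permissive 25 °C to find synthetic lethal compounds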
tim10 confirm – confirmation of TIM10 yeast growth inhibitors; actives 63% (n = 4,600); shares compounds with TIM10 inh; S. cerevisiae tim10 strain growth, BacTiter-Glo luminescence, 24 h; inhibition, % at 10 µM;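 active = inhibition of yeast growth at or above a set limit in either of two replicates at 10 µM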; also: this counterscreen used the strain with wild-type TIM10
tim23-1 confirm – tim23-1 yeast growth inhibition, confirmed | shares compounds with tim23-1 inh | S. cerevisiae tim23-1 growth, BacTiter-Glo luminescence, 24 h | inhibition, % at 20 µM | actives 83% (n = 4,400);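 active = inhibition above about 39% in either of two replicate wells at 20 µM, limit read from the data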;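 also: temperature-sensitive tim23-1 mutant grown at 25 °C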
Each line names hits and unclear results; the compound was inactive in the other large screens (follow-up assays come after a bar, where shown). This is a sample that favours compounds with a hit; in the whole collection about 4.4% have one here.

COc1cc2c(cc1OC)C(C)N(S(=O)(=O)c1ccc(Cl)nc1)CC2 (centres undefined)	none
COC(=O)c1[nH]c2cc(C)ccc2c1NC(=O)CN1CCCc2ccccc21	none
OCc1cccc[n+]1Cc1ccccc1	none
N#C/C(=C/c1ccccc1[N+](=O)[O-])C(=O)NCc1ccco1	tim23-1 inh 60, TIM10 inh 60, tim10-1 inh 52 | tim10-1 confirm 45 | tim10 confirm inactive | tim23-1 confirm 54
CCc1ccc(OCC(=O)NNC(=S)NC(=O)C2CCCCC2)c(Br)c1	none
CCNC(=S)N/N=C/c1ccc(-c2ccccc2)o1	tim23-1 inh 53, tim10-1 inh 44 | tim10-1 confirm 33 | tim23-1 confirm inactive
Cc1ccc(OCC(O)CN2CCC(Cc3ccccc3)CC2)c(C)c1 (centres undefined)	none
Cc1cccc(N=[N+]([O-])c2cccc(C)n2)n1	none (no result: SUMO Mot1 rescue)
CCC(=O)NC(=S)NNC(=O)c1ccccc1[N+](=O)[O-]	tim23-1 inh 56, TIM10 inh 53, tim10-1 inh 45 (no result: SUMO Mot1 rescue) | tim10-1 confirm 76 | tim10 confirm 60 | tim23-1 confirm 64
O=Cc1ccc(OCc2cccc(C(F)(F)F)c2)cc1O	tim23-1 inh 57, tim10-1 inh 45 | tim10-1 confirm 48 | tim23-1 confirm 42
Cc1cccc(C(=O)NNC(=O)c2c(-c3ccccc3Cl)noc2C)c1O	none
CC(=O)Nc1ccc(S(=O)(=O)NCCc2cc3ccc(C)c(C)c3[nH]c2=O)cc1	none
Cc1ccc(S(=O)(=O)Oc2ccc(/C=C(/NC(=O)c3ccccc3)C(=O)NCC(=O)O)cc2)cc1	none
NC(=S)N/N=C/c1ccc(-c2ccccc2)o1	none
CCOC(=O)C1CCCN(C(=O)/C=C/c2cc(OC)c(OC)c(OC)c2)C1 (centres undefined)	none
CC(C)[C@H](NC(=O)OCc1ccccc1)C(=O)OCC(=O)N1CCCCC1	none (no result: tim23-1 inh, TIM10 inh, tim10-1 inh, SUMO Mot1 rescue)
Cc1cc(C)nc(/N=c2/ssnc2Cl)c1	tim23-1 inh 91.4, TIM10 inh 77.1, tim10-1 inh 81.0 (no result: PfHsp90 yeast 2) | tim10-1 confirm 82.5 | tim10 confirm 94.7 | tim23-1 confirm 67.9
Cc1cccc(C)c1NC(=O)c1cccc2c1C(=O)N(C1CCCCC1)C2	tim23-1 inh 55, tim10-1 inh 56 | tim10-1 confirm inactive | tim23-1 confirm inactive
O=C(CSc1nc(=O)n2ccccc2n1)Nc1ccc2c(c1)OCO2	none
S=C(Nc1ccccc1)N1CCn2c1nc1ccccc12	tim23-1 inh 66, TIM10 inh 42, tim10-1 inh 56 | tim10-1 confirm 33 | tim10 confirm 44 | tim23-1 confirm 55
Cn1c2ccccc2c(=O)c2c(=O)n(C3CCCCC3)c(-c3cccs3)nc21	tim23-1 inh 60.5, tim10-1 inh 43.4 | tim10-1 confirm 36.0 | tim23-1 confirm 69.2
CC(=O)OC[C@]12CC[C@H]3[C@@](C)(CC[C@H]4C(C)(C)CCC[C@]34C)[C@@H]1C[C@@H](C1=CC(=O)O[C@@H]1OC(C)=O)O2	none (no result: PfHsp90 yeast 2)
O=C1c2ccccc2C(=O)c2c([N+](=O)[O-])ccc(O)c21	tim23-1 inh 59, tim10-1 inh 59 | tim10-1 confirm 38 | tim23-1 confirm 69
Oc1ccc(/C=C/c2nc(-c3ccccc3O)n(-c3ccccc3)n2)cc1	tim23-1 inh 58.7, tim10-1 inh 59.6 (no result: SUMO Mot1 rescue, PfHsp90 yeast 2) | tim10-1 confirm 51.4 | tim23-1 confirm 63.8
COc1ccccc1OCC(=O)Nc1cc(C(F)(F)F)ccc1-n1cncn1	none (no result: PfHsp90 yeast 2)
Cc1ccc(S(=O)(=O)Nc2ccc(S(=O)(=O)Nc3nccs3)cc2)c([N+](=O)[O-])c1	tim23-1 inh 50, TIM10 inh 52, tim10-1 inh 54 | tim10-1 confirm 55 | tim10 confirm 47 | tim23-1 confirm 52
NNC(=O)Cn1nc(Cc2ccccc2)n(N)c1=O	none
C=CCNC(=O)/C(C#N)=C/c1ccccc1[N+](=O)[O-]	tim23-1 inh 56, TIM10 inh 50, tim10-1 inh 46 | tim10-1 confirm 48 | tim10 confirm inactive | tim23-1 confirm 46
Cc1ccc(Sc2ccc(NC(=O)CCl)cc2)cc1C	tim23-1 inh 66, TIM10 inh 40, tim10-1 inh 50 | tim10-1 confirm 52 | tim10 confirm 39 | tim23-1 confirm 76
Cc1cc(C)c(S(=O)(=O)c2ccccc2)c(OC(=O)c2ccc(Cl)cc2Cl)n1	tim23-1 inh 74, TIM10 inh 52, tim10-1 inh 46 | tim10-1 confirm 42 | tim10 confirm inactive | tim23-1 confirm 76
CC1=C(C)/C(=N\OS(=O)(=O)c2ccccc2)C=CC1=O	tim23-1 inh 50.5, TIM10 inh 94.6, tim10-1 inh 94.5, PfHsp90 yeast 2 105.8 | tim10-1 confirm 92.8 | tim10 confirm inactive | tim23-1 confirm 94.2
Cn1c(SCc2ccc(C#N)cc2)nnc1-c1ccccc1	none
O=C(CSc1nnc(-c2ccccn2)n1Cc1ccco1)c1ccc(Cl)cc1	none (no result: PfHsp90 yeast 2)
Cc1c(/C=C/C(=O)c2ccc(Cl)s2)cnn1C	tim23-1 inh 58, TIM10 inh 48, tim10-1 inh 45 (no result: PfHsp90 yeast 2) | tim10-1 confirm 36 | tim10 confirm 37 | tim23-1 confirm 47
CC(=O)Oc1oc(-c2ccccc2)nc1C=Nc1ccccc1	tim23-1 inh 77.0, TIM10 inh 40.6, tim10-1 inh 53.4 | tim10-1 confirm 48.6 | tim10 confirm 44.0 | tim23-1 confirm 76.2
CC1=NNC(=O)/C1=C\c1cn(-c2ccccc2)nc1-c1ccc(Cl)cc1	tim23-1 inh 89.0, TIM10 inh 89.4, tim10-1 inh 82.5 | tim10-1 confirm 71.0 | tim10 confirm 88.5 | tim23-1 confirm 67.5
O=C(C1COc2ccccc2O1)N1CCN(c2nc3ccccc3s2)CC1 (centres undefined)	none
CCCCC(=O)Nc1ccc(NC(=O)CCCC)nc1	none
CCCn1cc(CN2CCc3ccc(NC(=O)C4CCCO4)cc3C2)c(C)n1 (centres undefined)	none
COC(=O)c1ccccc1NC(=S)NC(=O)c1ccc2c(c1)OCO2	tim23-1 inh 72, TIM10 inh 62, tim10-1 inh 63 | tim10-1 confirm 41 | tim10 confirm 45 | tim23-1 confirm 39
